Measurements published in PubChem BioAssay (NCI).
The panel holds about 83,000 compounds, 20% with a hit somewhere; the sample as a whole holds those more often.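 Testing used 96-well plates and a 48-hour single-concentration exposure. Example: -40 means 40% of the starting cells died.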 Unmarked numbers belong to inactive results. Activity calls are given as the source filed them. How the source made its calls: active means growth percent below 10; inactive means the rest.

Legend:
Assay in all cases: NCI-60 one-dose screen, 48 h (100 = growth as untreated, 0 = no growth, -100 = all killed)
Conditions in all cases: 10 µM
[1] = system: HT29 colon
[2] = system: SNB-75 CNS
[3] = system: SNB-19 CNS
[4] = system: U251 CNS
[5] = system: PC-3 prostate
[6] = system: SK-MEL-5 melanoma
[7] = system: UACC-62 melanoma
[8] = system: LOX IMVI melanoma
[9] = system: SK-MEL-28 melanoma
[10] = system: SK-MEL-2 melanoma
[11] = system: SN12C renal
[12] = system: UO-31 renal
[13] = system: TK-10 renal
[14] = system: ACHN renal
[15] = system: CAKI-1 renal
[16] = system: A498 renal
[17] = system: CCRF-CEM leukemia
[18] = system: MOLT-4 leukemia
[19] = system: SR leukemia

SMILES	growth [1]	growth [2]	growth [3]	growth [4]	growth [5]	growth [6]	growth [7]	growth [8]	growth [9]	growth [10]	growth [11]	growth [12]	growth [13]	growth [14]	growth [15]	growth [16]	growth [17]	growth [18]	growth [19]
C#Cc1ccc(-n2c(/C=C/c3ccc4ccccc4n3)nc3ncccc3c2=O)cc1	-61.4% (active)	-59.2% (active)	-0.995% (active)	-57.6% (active)	-28.6% (active)	-98.2% (active)	-65.3% (active)	-50.8% (active)	-52.8% (active)	-67% (active)	-15% (active)	-91.7% (active)	-44.4% (active)	2.7% (active)	-20.5% (active)	-69.1% (active)	-15.1% (active)	-7.6% (active)	-17.9% (active)
CC(=O)N1N=C(c2ccc(Cl)cc2)CC1c1sc(Cl)nc1Cl (centres undefined)	64.2%	84.3%	66.9%	71.2%	72.8%	89.5%	83.3%	88.4%	94.7%	84.9%	69.6%	40.9%	68.8%	105%	75.9%	9.27% (active)	93.4%	77.6%	58.5%
COc1cc(-c2cc(/C=C/C(=O)c3ccc(N)cc3)[nH]n2)cc(OC)c1OC	2.34% (active)	8.6% (active)	36.6%	-58.4% (active)	11.1%	11.8%	20.6%	-52.3% (active)	6.59% (active)	28.6%	13.2%	6% (active)	-2.46% (active)	-52.8% (active)	9.46% (active)	-8.28% (active)	5.88% (active)	3.34% (active)	9.82% (active)
O=C1/C(=C/c2ccc([N+](=O)[O-])s2)Oc2ccccc21	-15% (active)	-7.58% (active)	-0.508% (active)	-76.5% (active)	-23.2% (active)	-64.8% (active)	-80.4% (active)	-70.4% (active)	-35.9% (active)	-48.9% (active)	-23.1% (active)	-78.1% (active)	-21.5% (active)	-55.3% (active)	-26.8% (active)	97.9%	-13% (active)	-6.14% (active)	7.01% (active)
ClC(Cl)(Cl)c1nc2nccnc2[nH]1	102%	83.4%	102%	104%	102%	113%	107%	102%	110%	109%	98%	80.4%	119%	103%	87.2%	107%	96.7%	104%	102%
COc1ccc(C2=Nc3c(C)nn(-c4ccccc4)c3NC(c3ccc(Oc4ccnc5cc(Cl)ccc45)c(OC)c3)C2)cc1 (centres undefined)	56.2%	62.3%	78.6%	86.7%	54.8%	89.4%	75.9%	89.3%	95.1%	90.9%	72.5%	53%	129%	76.4%	70.8%	54.2%	71.2%	51.4%	-0.699% (active)
COc1ccc(S(=O)(=O)Nc2c(/C=C\c3cc(OC)c(OC)c(OC)c3)ccc(OC)c2O)cc1	11.7%	31.3%	48.5%	6.01% (active)	30.5%	-17% (active)	38.6%	15.5%	58.2%	3.84% (active)	20.9%	39.9%	39.9%	22.7%	32.9%	-19.9% (active)	13.5%	8.7% (active)	10.5%
O=C(O)CC(Cl)C(Cl)CC(=O)O (centres undefined)	101%	103%	103%	98.6%	98.1%	108%	100%	94%	107%	107%	102%	81.1%	95.7%	103%	91.6%	105%	89.9%	97.1%	0.349% (active)
Cn1c(N)c(N=Nc2ccc(S(=O)(=O)Nc3nccs3)cc2)c(=O)n(C)c1=O	107%	94.1%	104%	99.2%	90.5%	104%	106%	89.4%	112%	92.4%	97%	68.6%	98.7%	102%	95.4%	96.9%	95.8%	92.6%	95.2%
Cc1ccc(N=Nc2c(N)nc(N)[nH]c2=O)cc1C	93%	104%	110%	103%	95.7%	101%	109%	96%	115%	100%	105%	72.5%	110%	106%	94.4%	103%	95.2%	93.2%	88.3%
CC/C(=C(/c1ccc(OCCN(C)C)cc1)c1ccc(OC(=O)CCC(=O)c2c(C)[nH]c(/C=C3\N=C(c4ccc[nH]4)C=C3OC)c2C)cc1)c1ccccc1	6.7% (active)	28.3%	72.7%	12.5%	19.3%	2.36% (active)	-13.8% (active)	-45% (active)	62.1%	-11.4% (active)	35.9%	5.9% (active)	21.7%	30.4%	18.8%	50.3%	6.12% (active)	3.77% (active)	-21% (active)
Cc1ccc(C(=O)N2C/C(=C/c3ccccc3)C(=O)/C(=C/c3ccccc3)C2)cc1	-17.9% (active)	67.9%	83%	47%	65.3%	58.9%	76.9%	-24.5% (active)	79.8%	80.2%	79.5%	56.6%	96.7%	72.6%	63.2%	71.7%	23.3%	32.6%	-12.4% (active)
N=C(N)c1ccc(-c2ccc(-c3cccs3)o2)cc1	-26.5% (active)	40.6%	73.7%	12.4%	50.5%	44.6%	67.7%	12.2%	47.6%	-7.14% (active)	54.5%	65.9%	96.5%	62.7%	37.8%	33.5%	19.9%	-2.16% (active)	-24.5% (active)
CSc1nn(-c2ccccc2)c2ncnc(Oc3ccccc3)c12	87.3%	70.1%	93.9%	86%	98%	97%	101%	98.4%	111%	80.6%	86.2%	7.79% (active)	106%	106%	88.7%	138%	89.6%	97.3%	84%
O=C1/C(=C\c2ccc(F)cc2)CN(C(=O)c2ccccc2F)C/C1=C\c1ccc(F)cc1	-37% (active)	52.9%	33.4%	-63% (active)	-34.3% (active)	-58.6% (active)	-77.6% (active)	-80.8% (active)	-72.5% (active)	30.4%	-57.1% (active)	-72.6% (active)	9.87% (active)	-33.1% (active)	-35.4% (active)	47.5%	-16.4% (active)	-1.83% (active)	-17.7% (active)
COc1cc(-c2nc(Nc3nc4ccccc4s3)[nH]c(=O)c2C#N)cc(OC)c1O	110%	88.6%	96.1%	105%	101%	106%	102%	106%	110%	105%	102%	88.1%	112%	102%	113%	103%	103%	94.7%	108%
